SMILES strings stand for the structures. Hit rate of the full screen: of about 300,000 compounds, about 22,000 (7.3%) were called active. Not shown: some 2% with an inconclusive outcome. This excerpt belongs to a sample that is enriched for actives. A number with no mark means an inactive call. Cut-off read from the data, not from the text of the source: active = activity score below about -60%; inconclusive = mostly about -28% to -61%; inactive = positive scores.

This test in a line: Activators working through SNCA 5'UTR binding (MLPCN) (AID 1814). The note with it: alpha-synuclein 5'UTR reporter, activators screen; stronger effect = lower value; tested at 7.5 µM.
As to `CCCC(=O)N=c1sc2cccc(F)c2n1C`, the activity score is -76.7% (active). For the compound `Cc1ccc(-c2nc(C#N)c(NCCCn3ccnc3)o2)cc1`, the activity score was -87% (active). `COC(=O)c1ccc(/C=N/N2C(C)CCCC2C)cc1` (stereo not given): the activity score is -172% (active). To `O=C(/C=C/c1cnc2ccccc2n1)NC1CCCCCC1` belongs -94.3% (active). With `O=C(Nc1cccc(-c2nnc(-c3ccccc3)o2)c1)C1CCCO1` (stereo not given) the figure was -126% (active).

In the case of `CCc1noc(C)c1C(=O)Nc1nc2ccc(OC)cc2s1`, the activity score is -85% (active).

Take `O=C(Nc1ccc([N+](=O)[O-])cc1)OCCc1ccccn1`: the activity score was -144% (active). In the case of `Cc1sc(NC(=O)c2ccc3ncsc3c2)c(C(N)=O)c1C`, the activity score is -130% (active). For the compound `c1csc(-c2nc(-c3ccncc3)no2)c1`, the activity score was -153% (active). With `COc1ccc(Cc2nnc(NC(=O)c3ccc(OC)cc3OC)s2)cc1` the figure was -62.4% (active); with `O=C(/C=C/c1ccc(Cl)c([N+](=O)[O-])c1)c1ccc(O)cc1`, -156% (active). To `CC(O)c1ccc(OCCN(C)c2ccccn2)cc1` (stereo not given) belongs -143% (active). With `COc1ccc(Nc2oc(-c3ccccc3Cl)nc2C#N)cc1` the figure was -108% (active); with `COC(=O)c1ccc(CSc2ccc3nnc(-c4ccccc4)n3n2)o1`, 53.7%; with `Brc1ccccc1/C=N/Nc1nc2ccccc2o1`, -126% (active). On to `COc1ccc(NC(=O)CSc2nc(SC)ns2)c(OC)c1`, for which the activity score is -118% (active).

With `O=C1Oc2ccccc2C(=O)/C1=C/c1ccccc1O`, the activity score was -96.6% (active). To `Cc1cccc2nc(CNc3ccc(F)cc3)cn12` belongs -64.9% (active). To `Cc1cccc(Nc2nc(-c3ccccc3)cs2)n1` belongs -106% (active). As for `CCS(=O)(=O)N1Cc2ccccc2CC1C(=O)Nc1nc2ccc(F)cc2s1` (stereo not given), the activity score was -83.8% (active). To `COc1cc(/C=C2/C(=O)ON=C2C)ccc1OCc1ccccc1F` belongs -183% (active); to `O=C(N/N=C/c1ccc([N+](=O)[O-])o1)c1cccc(S(=O)(=O)N2CCOCC2)c1`, -81.1% (active). With `Cc1ccc(O)c(NC(=O)c2cc(-c3ccco3)on2)c1` the figure was -184% (active); with `COc1cc(OC)c(C(=O)Nc2ccc(N(C)C)cc2)cc1OC`, -129% (active).

On to `CC(=O)c1ccc(S(=O)(=O)N2CCN(C(=O)/C=C/c3ccc4ccccc4n3)CC2)cc1`, for which the activity score was 62.4%. With `COc1ccccc1-c1cc(C(=O)N2CCCCC2)no1` the figure was -93.5% (active). With `CCS(=O)(=O)c1cc([N+](=O)[O-])c(Sc2ccccc2N)s1` the figure was -91.3% (active); with `O=C(N/N=C/C=C/c1ccco1)c1cccs1`, -86.4% (active); with `O=C(N/N=C/c1cc2c(cc1Br)OCO2)C1COc2ccccc2O1` (stereo not given), -96.1% (active). Turning to `COc1ccc(S(=O)(=O)N2CCCC(C(=O)Nc3ccc(NC(=O)c4ccccn4)cc3)C2)cc1` (stereo not given), the activity score was -87.5% (active). For the compound `CCOc1ccc2nc(Nc3nc4ccc(NC(C)=O)cc4s3)sc2c1`, the activity score was -88.4% (active). To `Clc1cccc(-c2nc3nc4ccccc4nc3n2Cc2ccco2)c1` belongs -77.2% (active); to `CC(=O)Nc1ccc(NC(=O)CN2CCCC(C)C2)c(Cl)c1` (stereo not given), -105% (active). With `CS(=O)(=O)N1CCc2nc(-c3ccccc3)sc2C1` the figure was -90.2% (active); with `C/C(=N\NC(=O)Cc1ccc(Cl)cc1)c1ccccn1`, 85.6%; with `COc1ccc(NC(=O)Nc2ccc3nsnc3c2)cc1`, -138% (active). To `Cc1cc(C)c2nc3nc(C)cc(C)c3c(N)c2c1` belongs -190% (active).

`CC[C@H]1CN2CCc3cc(OC)c(OC)cc3[C@@H]2C[C@@H]1C[C@H]1NCCc2cc(OC)c(OC)cc21`: the activity score was 109%. To `O=C(Nc1ncccc1O)c1ccc(S(=O)(=O)N2CCCC2)cc1` belongs -67.4% (active); to `COc1ccc(NC(=O)C2COc3ccccc3O2)cc1` (stereo not given), -133% (active). To `Cc1ccc(N)cc1-n1c(C)ccc1C` belongs -77.6% (active); to `CC1CCCCC1NC(=O)/C(C#N)=C/C=C/c1ccccc1[N+](=O)[O-]` (stereo not given), -239% (active); to `CC1CCN(c2ccc(-c3ccc(NC(=O)c4ccco4)cc3)nn2)CC1`, -144% (active). With `COc1ccc2cc(C(=O)NCC3CCCO3)[nH]c2c1` (stereo not given) the figure was -90.6% (active); with `O=C(NCCC1=CCCCC1)c1ccc(Cl)c([N+](=O)[O-])c1`, -108% (active); with `CCOc1cc(/C=N/Nc2cc(C)nc3ccc(C)cc23)ccc1O`, -66.2% (active). As to `CCC(=O)Nc1ccc(-c2ccc(N3CCCCC3)nn2)cc1`, the activity score was -132% (active). With `COc1ccc2nc(Nc3nc4ccc(NC(C)=O)cc4s3)sc2c1` the figure was -95.5% (active); with `Clc1ccc(N/N=C/c2cccs2)nn1`, -131% (active); with `CC(C)(C)C1CCc2c(sc3nc(SCC(N)=O)nc(N)c23)C1` (stereo not given), -196% (active). To `CCCCCc1ccc(-c2ccc(OCC)cc2)nc1` belongs 79.7%. With `Cc1ccc2nc(-c3ccc(Br)cc3)cn2c1`, the activity score is 63.2%. Regarding `CC(C)CNC(=O)c1cc(-c2ccc(Br)cc2)on1`, the activity score was -187% (active). Regarding `CC1(C)CCSC(/C=C/c2ccccc2)=N1`, the activity score was -123% (active). With `COCCCNC(=S)NC(=O)c1ccccc1` the figure was -88.8% (active); with `O=C(c1cccs1)N1CCCC(c2nc(-c3ccc(F)cc3)no2)C1` (stereo not given), -91.6% (active). As for `CCOC(=O)C1C(=O)C=C(c2ccc(OC)cc2)CC1c1ccco1` (stereo not given), the activity score was -74.2% (active). With `O=C(CN1C(=O)S/C(=C\c2ccccc2Cl)C1=O)NC1C=CS(=O)(=O)C1` (stereo not given) the figure was -83.8% (active); with `Cc1sc2ncnc(N3CCC(C(=O)Nc4nc5ccc(Cl)cc5s4)CC3)c2c1C`, -183% (active).

Take `Cc1nn(CCOc2ccccc2)c(=O)n1-c1ccccc1F`: the activity score is -99.2% (active). On to `Cc1cc(NC(=O)c2ccccc2C)no1`, for which the activity score is -104% (active).

As to `COc1cc2ccccc2cc1C(=O)Nc1ccncc1`, the activity score was -70.2% (active). `O=C(Nc1cc(C(F)(F)F)ccc1Cl)c1cc2nc3c(c(C(F)(F)F)n2n1)CCCC3`: the activity score is -243% (active). On to `Cc1cccc(-n2ncc(Cl)c(Cl)c2=O)c1`, for which the activity score was -220% (active). To `COc1ccc(C(=O)CC(=O)c2ccc(C)cc2)c(O)c1` belongs -96.9% (active); to `O=C(NNC(=S)Nc1ccc(Br)cc1Cl)c1ccco1`, -157% (active); to `N#Cc1cccc(NC(=O)COC(=O)c2ccccc2C(=O)c2ccc(Cl)c([N+](=O)[O-])c2)c1`, -63.7% (active). With `O=[N+]([O-])c1ccc(N/N=C/c2ccccc2)cc1` the figure was -210% (active); with `O=C(c1cc(COc2ccc(F)c(F)c2)on1)N1CCOCC1`, -68.2% (active). Turning to `Fc1cc(F)c2nc(Nc3nc4c(F)cccc4s3)sc2c1`, the activity score is -218% (active). With `Cc1c(C)c2cc3c4c(oc3c(C)c2oc1=O)CCCC4` the figure was -61.9% (active); with `COC(=O)Nc1nc2ccc(Sc3ccccc3)cc2[nH]1`, 59.2%; with `O=C(Nc1ccc(N2CCOCC2)nc1)c1c(F)cccc1F`, -91.2% (active). As for `CS(=O)(=O)N1CCc2cc(C(=O)Nc3ccccc3Br)ccc21`, the activity score is -124% (active). To `Cc1ccc(-c2csc(NC(=O)c3cnccn3)n2)cc1C` belongs -97.7% (active); to `COc1c(C)c2c(c(O)c1C/C=C(\C)CCC(=O)O)C(=O)OC2`, 76.6%; to `Cc1cccc2cc3c(N)c(C(=O)N4CCCc5ccccc54)sc3nc12`, 85.2%.

`Cc1ccccc1C(=O)Nc1ccc(N2CCCCCC2)cc1`: the activity score was -160% (active). With `CCOC(=O)c1c(C)[nH]c(C2=NNC(=NC(C)COC)SC2)c1C` (stereo not given) the figure was -98.9% (active). With `COc1ccc(-c2nnc(SCC(=O)c3cccs3)o2)c(OC)c1` the figure was -106% (active).

(Values after PubChem BioAssay AID1814 (Broad Institute, 2009).)
